For some assays here: Entries with a potency or affinity are not part of this list.
Assays:
Parameters in all cases: scale not given: direction of the effect not stated beside the values
[1] = target: Protein translocase subunit SecA (Escherichia coli (strain K12)) (UniProt P10408); assay: Assay to Identify E. coli SecA ATPase Inhibitors; type: functional; details: 30 µM
[2] = target: T1, Ubiquitin-activating enzyme e1, putative (Leishmania donovani (strain BPK282A1)) (UniProt E9BSI1); assay: Leishmania donovani Ubiquitin Activating Enzyme (LdE1); type: functional; details: 30 µM
T1 sequence (whole entry): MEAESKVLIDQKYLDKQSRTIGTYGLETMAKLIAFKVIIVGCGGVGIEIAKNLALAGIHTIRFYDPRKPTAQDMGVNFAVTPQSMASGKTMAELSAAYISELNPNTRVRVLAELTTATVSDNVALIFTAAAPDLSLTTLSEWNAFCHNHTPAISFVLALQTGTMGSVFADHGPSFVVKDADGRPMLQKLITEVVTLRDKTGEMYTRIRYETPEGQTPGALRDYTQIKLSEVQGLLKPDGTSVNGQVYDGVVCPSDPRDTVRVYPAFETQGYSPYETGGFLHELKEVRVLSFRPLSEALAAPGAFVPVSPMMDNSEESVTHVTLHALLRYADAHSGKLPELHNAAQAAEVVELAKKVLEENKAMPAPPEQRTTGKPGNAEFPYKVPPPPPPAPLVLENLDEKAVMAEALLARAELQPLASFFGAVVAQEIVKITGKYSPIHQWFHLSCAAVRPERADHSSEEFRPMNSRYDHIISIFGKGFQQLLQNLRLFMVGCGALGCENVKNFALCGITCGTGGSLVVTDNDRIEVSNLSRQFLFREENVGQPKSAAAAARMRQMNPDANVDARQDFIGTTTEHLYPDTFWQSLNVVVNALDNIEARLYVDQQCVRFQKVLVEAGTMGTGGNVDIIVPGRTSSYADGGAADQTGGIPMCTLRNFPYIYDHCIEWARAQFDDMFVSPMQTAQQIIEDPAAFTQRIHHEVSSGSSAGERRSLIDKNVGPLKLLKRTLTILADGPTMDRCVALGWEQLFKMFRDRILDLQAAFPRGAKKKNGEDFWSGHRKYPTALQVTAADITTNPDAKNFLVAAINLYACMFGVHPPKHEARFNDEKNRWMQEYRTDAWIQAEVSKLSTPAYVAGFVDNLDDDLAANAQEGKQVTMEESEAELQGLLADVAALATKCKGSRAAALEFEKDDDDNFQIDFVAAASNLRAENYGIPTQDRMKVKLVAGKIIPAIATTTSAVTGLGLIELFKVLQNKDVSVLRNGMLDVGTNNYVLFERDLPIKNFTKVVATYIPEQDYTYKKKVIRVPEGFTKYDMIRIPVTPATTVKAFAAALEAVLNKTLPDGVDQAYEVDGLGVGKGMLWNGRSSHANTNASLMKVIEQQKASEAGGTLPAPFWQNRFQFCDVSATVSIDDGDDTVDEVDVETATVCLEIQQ

[3] = target: AMP-activated protein kinase, AMPK (Homo sapiens) (UniProt P54646+O43741+P54619+Q9UGJ0+Q9Y478+Q13131+Q9UGI9); assay: AMP-dependent Kinase enzyme assay. An in vitro enzyme assay that detects ADP turnover that is directly proportional to AMPK activity. This uses naive AMPK that is activated during the assay with MK-8722; type: functional; details: 30 µM
[4] = target: Sialic acid-binding Ig-like lectin 9 (Homo sapiens) (UniProt Q9Y336); assay: Hs-Siglec9 ALPHAscreen SOP 20170721; details: 10 µM
Trypanosoma cruzi = assay: Trypanosoma cruzi phosphomannomutase and mannose-1-phosphate guanylyltransferase assay; type: functional; details: 10 µM
[5] = target: T2, Arginase-2, mitochondrial (Homo sapiens) (UniProt P78540); assay: in vitro enzyme assay to detect the production of urea directly proportional to the activity of Arginase II; type: functional; details: 33.3 µM; further: in the data most compounds retested in dose-response had high values
T2 sequence (whole entry): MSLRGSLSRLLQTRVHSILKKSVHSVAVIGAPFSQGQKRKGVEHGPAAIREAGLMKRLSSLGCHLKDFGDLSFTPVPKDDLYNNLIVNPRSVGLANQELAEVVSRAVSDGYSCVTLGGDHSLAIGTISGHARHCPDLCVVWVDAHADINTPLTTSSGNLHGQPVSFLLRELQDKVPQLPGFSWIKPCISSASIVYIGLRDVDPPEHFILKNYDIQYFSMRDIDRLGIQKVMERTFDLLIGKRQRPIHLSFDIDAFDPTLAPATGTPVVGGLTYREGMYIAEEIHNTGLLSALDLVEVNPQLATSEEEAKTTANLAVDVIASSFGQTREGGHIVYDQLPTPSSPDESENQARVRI

[6] = target: T3, Proteasome subunit beta (Trypanosoma cruzi) (UniProt O96673); assay: Trypanosoma cruzi proteasome chymotrypsin-like activity (TcProtChymo) assay.; further: in the data most compounds retested in dose-response had high values; type: functional; details: 9.37 µM
T3 sequence (whole entry): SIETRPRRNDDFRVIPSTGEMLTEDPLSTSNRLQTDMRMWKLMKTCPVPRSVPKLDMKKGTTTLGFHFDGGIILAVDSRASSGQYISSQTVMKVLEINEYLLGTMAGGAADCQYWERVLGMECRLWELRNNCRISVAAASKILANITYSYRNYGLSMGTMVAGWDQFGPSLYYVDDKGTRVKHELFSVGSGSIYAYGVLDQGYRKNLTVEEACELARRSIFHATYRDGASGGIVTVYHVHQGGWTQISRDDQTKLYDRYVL

Homo sapiens = organism: Homo sapiens; assay: To identify inhibition of the IFN signalling (Jak-Stat) pathway via expression of an eGFP reporter gene under the control of an IFN-stimulated response element (ISRE) containing MxA promoter.; type: functional; details: 30 µM
[7] = target: T4, Tyrosyl-tRNA synthetase, putative (Trypanosoma cruzi (strain CL Brener)) (UniProt Q4DSP6); assay: Trypanosoma cruzi tyrosyl tRNA synthetase (TcYRS) _High Tyrosine SOP; type: functional; details: 30 µM; further: in the data most compounds retested in dose-response had high values
T4 sequence (whole entry): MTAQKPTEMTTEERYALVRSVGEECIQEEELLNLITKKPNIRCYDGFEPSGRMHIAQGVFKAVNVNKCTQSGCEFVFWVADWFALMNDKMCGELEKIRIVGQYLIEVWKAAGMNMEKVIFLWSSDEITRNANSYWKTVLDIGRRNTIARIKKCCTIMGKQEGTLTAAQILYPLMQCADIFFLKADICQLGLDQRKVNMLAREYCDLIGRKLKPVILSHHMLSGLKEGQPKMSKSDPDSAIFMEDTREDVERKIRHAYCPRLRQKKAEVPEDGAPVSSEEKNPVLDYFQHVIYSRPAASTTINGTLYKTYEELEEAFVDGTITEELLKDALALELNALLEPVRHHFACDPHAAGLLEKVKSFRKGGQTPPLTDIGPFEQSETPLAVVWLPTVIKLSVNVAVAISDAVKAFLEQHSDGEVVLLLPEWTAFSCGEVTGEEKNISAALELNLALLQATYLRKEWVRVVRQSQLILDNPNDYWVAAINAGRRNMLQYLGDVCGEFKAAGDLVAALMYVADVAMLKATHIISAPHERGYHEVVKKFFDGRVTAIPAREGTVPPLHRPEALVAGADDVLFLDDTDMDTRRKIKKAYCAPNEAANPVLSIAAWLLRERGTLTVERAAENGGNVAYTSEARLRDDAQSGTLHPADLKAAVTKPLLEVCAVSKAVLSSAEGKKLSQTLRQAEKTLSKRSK

[8] = target: T4, Tyrosyl-tRNA synthetase, putative (Trypanosoma cruzi (strain CL Brener)); assay: Trypanosoma cruzi tyrosyl tRNA synthetase (TcYRS) SOP; type: functional; details: 30 µM
[9] = target: Chromo domain-containing protein 1 (Saccharomyces cerevisiae (strain ATCC 204508 / S288c) (Baker's yeast)) (UniProt P32657); assay: ScCHD-1 Enzyme Inhibition Assay; type: functional; details: 30 µM; further: in the data most compounds retested in dose-response had high values
Chain of Chromo domain-containing protein 1 (Saccharomyces cerevisiae (strain ATCC 204508 / S288c) (Baker's yeast)) (P32657 whole entry, the tested form may be a part): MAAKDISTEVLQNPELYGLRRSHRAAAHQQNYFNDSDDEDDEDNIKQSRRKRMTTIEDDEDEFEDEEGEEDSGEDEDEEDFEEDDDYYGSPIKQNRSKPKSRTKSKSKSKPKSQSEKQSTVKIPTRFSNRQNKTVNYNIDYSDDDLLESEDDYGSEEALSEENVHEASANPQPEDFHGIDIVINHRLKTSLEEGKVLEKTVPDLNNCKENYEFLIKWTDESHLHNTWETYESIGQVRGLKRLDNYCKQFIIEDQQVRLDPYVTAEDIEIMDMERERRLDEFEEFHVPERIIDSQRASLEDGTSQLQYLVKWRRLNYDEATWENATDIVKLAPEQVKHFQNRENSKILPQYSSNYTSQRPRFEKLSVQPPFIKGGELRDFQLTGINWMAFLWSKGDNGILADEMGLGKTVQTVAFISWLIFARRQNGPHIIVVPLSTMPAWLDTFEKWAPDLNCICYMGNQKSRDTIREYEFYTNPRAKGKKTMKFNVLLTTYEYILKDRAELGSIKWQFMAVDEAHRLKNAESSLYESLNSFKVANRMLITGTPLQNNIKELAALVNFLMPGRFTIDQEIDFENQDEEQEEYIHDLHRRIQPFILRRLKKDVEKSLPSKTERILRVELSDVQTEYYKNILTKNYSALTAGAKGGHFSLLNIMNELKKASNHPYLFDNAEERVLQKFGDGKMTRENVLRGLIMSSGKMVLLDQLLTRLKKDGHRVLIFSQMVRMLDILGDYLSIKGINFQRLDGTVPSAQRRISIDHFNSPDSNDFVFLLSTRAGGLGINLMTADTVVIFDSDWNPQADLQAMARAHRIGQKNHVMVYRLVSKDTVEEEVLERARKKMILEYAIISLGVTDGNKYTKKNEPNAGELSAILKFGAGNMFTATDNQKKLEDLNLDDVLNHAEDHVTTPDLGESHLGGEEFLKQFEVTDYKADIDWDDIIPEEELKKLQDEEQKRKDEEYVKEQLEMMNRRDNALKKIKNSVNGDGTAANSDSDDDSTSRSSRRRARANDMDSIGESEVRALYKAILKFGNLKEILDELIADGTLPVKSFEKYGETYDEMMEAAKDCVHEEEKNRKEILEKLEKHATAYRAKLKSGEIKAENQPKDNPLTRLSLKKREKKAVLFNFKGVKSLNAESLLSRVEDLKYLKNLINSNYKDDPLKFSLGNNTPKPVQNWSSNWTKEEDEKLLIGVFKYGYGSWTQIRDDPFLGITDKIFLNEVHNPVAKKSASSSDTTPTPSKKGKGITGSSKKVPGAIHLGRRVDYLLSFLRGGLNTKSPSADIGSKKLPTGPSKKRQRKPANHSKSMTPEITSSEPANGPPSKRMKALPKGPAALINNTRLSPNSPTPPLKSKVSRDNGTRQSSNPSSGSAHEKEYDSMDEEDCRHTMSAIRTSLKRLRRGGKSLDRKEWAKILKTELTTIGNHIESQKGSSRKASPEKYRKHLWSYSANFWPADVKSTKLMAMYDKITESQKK

Chain of Protein translocase subunit SecA (Escherichia coli (strain K12)) (P10408 whole entry): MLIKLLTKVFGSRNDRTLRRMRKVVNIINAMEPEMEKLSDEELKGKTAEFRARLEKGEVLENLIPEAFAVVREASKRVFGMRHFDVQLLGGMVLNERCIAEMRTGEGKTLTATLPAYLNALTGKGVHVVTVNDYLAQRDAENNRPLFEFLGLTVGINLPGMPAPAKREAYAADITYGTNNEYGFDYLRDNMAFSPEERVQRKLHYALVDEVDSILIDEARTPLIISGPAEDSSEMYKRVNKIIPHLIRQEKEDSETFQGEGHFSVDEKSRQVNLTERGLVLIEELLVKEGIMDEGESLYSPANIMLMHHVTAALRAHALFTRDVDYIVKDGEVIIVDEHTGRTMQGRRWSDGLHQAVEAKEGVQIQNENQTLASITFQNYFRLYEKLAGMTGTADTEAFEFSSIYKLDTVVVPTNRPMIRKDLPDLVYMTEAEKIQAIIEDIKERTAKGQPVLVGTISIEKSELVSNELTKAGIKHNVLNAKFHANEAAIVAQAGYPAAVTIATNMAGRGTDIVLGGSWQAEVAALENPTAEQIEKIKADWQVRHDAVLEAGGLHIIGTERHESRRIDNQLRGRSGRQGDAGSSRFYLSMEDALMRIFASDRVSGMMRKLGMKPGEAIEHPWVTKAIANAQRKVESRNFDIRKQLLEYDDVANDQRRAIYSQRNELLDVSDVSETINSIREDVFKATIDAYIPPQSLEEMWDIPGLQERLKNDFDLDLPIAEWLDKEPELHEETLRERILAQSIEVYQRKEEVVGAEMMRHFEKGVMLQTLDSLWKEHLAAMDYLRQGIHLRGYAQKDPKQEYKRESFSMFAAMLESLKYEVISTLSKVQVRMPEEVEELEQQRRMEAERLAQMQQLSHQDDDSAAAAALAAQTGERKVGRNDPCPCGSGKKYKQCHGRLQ
Chain of Sialic acid-binding Ig-like lectin 9 (Homo sapiens) (Q9Y336 whole entry): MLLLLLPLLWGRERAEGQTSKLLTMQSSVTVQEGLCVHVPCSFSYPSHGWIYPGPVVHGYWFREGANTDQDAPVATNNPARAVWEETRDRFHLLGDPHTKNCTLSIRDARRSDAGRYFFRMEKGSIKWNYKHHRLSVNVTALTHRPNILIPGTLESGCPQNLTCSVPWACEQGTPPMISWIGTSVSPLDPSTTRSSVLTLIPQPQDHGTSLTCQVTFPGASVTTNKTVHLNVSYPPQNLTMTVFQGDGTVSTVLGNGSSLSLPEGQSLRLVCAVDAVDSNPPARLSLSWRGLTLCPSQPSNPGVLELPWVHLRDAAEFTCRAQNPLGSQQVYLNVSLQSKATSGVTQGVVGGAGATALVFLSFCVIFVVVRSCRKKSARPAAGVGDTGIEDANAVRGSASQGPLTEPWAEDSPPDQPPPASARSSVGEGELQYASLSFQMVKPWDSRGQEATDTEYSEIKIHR

Structure (SMILES)	Percent Effect [1] [%]	Percent Effect [2] [%]	Percent Effect [3] [%]	Percent Effect [4] [%]	Percent Effect (Trypanosoma cruzi) [%]	Percent Effect [5] [%]	Percent Effect [6] [%]	Percent Effect (Homo sapiens) [%]	Percent Effect [7] [%]	Percent Effect [8] [%]	Percent Effect [9] [%]
CS(=O)(=O)NC[C@]12COC[C@H]1CN(C(=O)C1CCCCC1)C2	-1.23	0	2.98	-0.175	-1.47	14.3	17.7	-0.518	-20.5	-25.6	3.02
CS(=O)(=O)c1ccc(OCCNCc2ccc(F)cc2F)cc1	-5.74	8.22	1.54	2.33	4.37	-7.19	9.85	6.01	8.33	13.6	-1.49
O=C(Nc1cccc(Cl)c1)c1nn(C2CCS(=O)(=O)C2)c2c1CCCC2 (stereo not given)	-5	-7.89	10.5	6.51	-1.27	-3.55	12.4	-5.46	-1.06	2.6	-5.58
CN(C)Cc1nnc(C2CCN(c3nccc(N)n3)CC2)n1C1CC1	-4.19	1.39	-3.33	-0.797	1.26	0.442	8.42	-31.4	5.26	5.13	-3.78
COCCN(Cc1nc2c(cnn2C)c(=O)[nH]1)Cc1ccco1	-2.48	16.2	-7.78	-3.6	-4.43	5.61	12.6	4.47	9.36	18.5	-4.09
NC(=O)CCOc1nc(-c2ccccc2Cl)no1	-6.94	2.74	-11.9	31.6	8.23	-1.82	8.87	-2.22	4.3	15	-6.33
CNS(=O)(=O)c1ccc(C(=O)NCCNc2ncccn2)cc1	-3.65	10.5	-2.1	-1.6	-2.52	-1.08	7.36	-4.68	6.4	23.5	-3.3
CC(NC(=O)CCOc1ccccc1Cl)c1nnc2n1CCC2 (stereo not given)	-2.36	10.8	-3.16	-0.604	6.51	-2	5.77	6.7	5.42	16.1	-6.83
Cc1nc(C2CCCN2CC(=O)N(Cc2ccsc2)C2CC2)no1 (stereo not given)	-3.4	-8.11	-3.86	2.75	5.48	-4.99	10.6	25.6	14.8	18.3	-5.35
CC(C)NC(=O)N1CCN(S(=O)(=O)C2CC2)CC2(CNC(=O)C2)C1 (stereo not given)	-6.38	18.2	0.68	2.04	4.63	0.645	7.66	9.81	2.12	11.5	-5.37
